Calls of active or inactive are those of the source. The calls were made as follows, unless noted: active = hit-call score of the fitted dose curve at least 0.9, where 1 is the maximum; inactive = score below 0.9.
Columns and labels:
[1] = read-out: Monocyte Chemoattractant Protein-1 (MCP1), CCL2 (gene 6347); assay: BSK_LPS_MCP1: BioMAP Diversity Plus: LPS Assay for Monocyte Chemoattractant Protein-1 (MCP1) Biomarker Activity (AID 2283081); details: primary human HUVEC with PBMC; actives raise or lower the signal;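 as to AC50: secreted MCP-1 protein quantified by ELISA in culture supernatant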
How it was run: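 HUVEC plus PBMC co-culture (human primary cells, LPS system) exposed to test chemical for 24 h; MCP-1 measured by ELISA. Bidirectional curve fitting against DMSO baseline; parallel SRB total-protein staining flags overt cytotoxicity.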

[2] = BSK_LPS_PGE2: BioMAP Diversity Plus: LPS Assay for Prostaglandin E2 (PGE2) Biomarker Activity (AID 2283082); details: primary human HUVEC with PBMC; actives raise or lower the signal;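 as to AC50: secreted prostaglandin E2 measured by ELISA in LPS-stimulated co-culture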
How it was run: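 Compounds were added to the LPS co-culture of endothelium and PBMC, and PGE2 was measured by ELISA after 24 h. Responses in either direction were fitted with DMSO as baseline.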

[3] = read-out: Tissue Factor, F3 (gene 2152); assay: BSK_LPS_TissueFactor: BioMAP Diversity Plus: LPS Assay for Tissue Factor Biomarker Activity (AID 2283084); details: primary human HUVEC with PBMC; actives raise or lower the signal
How it was run: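 Human umbilical vein endothelial cells co-cultured with peripheral blood mononuclear cells were dosed and stimulated with LPS. Cell-surface CD142 was quantified by ELISA at 24 h. Activity was fitted bidirectionally against DMSO baseline.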

[4] = read-out: Vascular cell adhesion molecule 1 (VCAM1), VCAM1 (gene 7412); assay: BSK_LPS_VCAM1: BioMAP Diversity Plus: LPS Assay for Vascular cell adhesion molecule 1 (VCAM1) Biomarker Activity (AID 2283086); details: primary human HUVEC with PBMC; actives raise or lower the signal
How it was run: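 Cells are dosed in an LPS-stimulated endothelial/mononuclear co-culture and, after 24 h, VCAM-1 is quantified by ELISA. Activity in either direction is fitted relative to the DMSO negative control.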

CD38, CD38 (gene 952) = assay: BSK_SAg_CD38: BioMAP Diversity Plus: SAg Assay for CD38 Biomarker Activity (AID 2283087); details: primary human HUVEC with PBMC; actives raise or lower the signal
How it was run: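 CD38 quantified by ELISA (fluorescence) in a superantigen-activated endothelial cell–PBMC co-culture at 24 h post-dose. Activity fitted in both directions relative to DMSO; parallel SRB and Alamar Blue cytotoxicity read-outs.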

CD40, CD40 (gene 958) = assay: BSK_SAg_CD40: BioMAP Diversity Plus: SAg Assay for CD40 Biomarker Activity (AID 2283088); details: primary human HUVEC with PBMC; actives raise or lower the signal
How it was run: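 Human umbilical vein endothelial cells co-cultured with PBMC; CD40 levels measured by ELISA with fluorescence read-out 24 h after chemical dosing. Gain or loss of signal fitted bidirectionally against DMSO baseline.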

[5] = read-out: Monocyte Chemoattractant Protein-1 (MCP1), CCL2 (gene 6347); assay: BSK_SAg_MCP1: BioMAP Diversity Plus: SAg Assay for Monocyte Chemoattractant Protein-1 (MCP1) Biomarker Activity (AID 2283090); details: primary human HUVEC with PBMC; actives raise or lower the signal
How it was run: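 Values derive from bidirectional fitting of ELISA-measured MCP1 against DMSO controls. Readings were taken 24 h after dosing human vascular endothelial cells co-cultured with peripheral blood mononuclear cells under superantigen stimulation.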

[6] = read-out: Monokine induced gamma interferon (MIG), CXCL9 (gene 4283); assay: BSK_SAg_MIG: BioMAP Diversity Plus: SAg Assay for Monokine induced gamma interferon (MIG) Biomarker Activity (AID 2283092); details: primary human HUVEC with PBMC; actives raise or lower the signal
How it was run: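 Values reflect bidirectional fitting of ELISA-measured MIG against DMSO vehicle, taken 24 h after dosing of a co-culture of human umbilical vein endothelial cells and peripheral blood mononuclear cells.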

[7] = BSK_SAg_PBMCCytotoxicity: PBMC Cytotoxicity Assessment in the BioMAP Diversity Plus: SAg Assay (AID 2283093); details: primary human HUVEC with PBMC;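 also: PBMC viability measured as Alamar Blue reduction fluorescence at 546/580 nm; fitted both ways against DMSO so a hit may be loss or gain of signal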;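 as to AC50: PBMC superantigen activated with SEB plus TSST-1 one hour after compound addition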
How it was run: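 Alamar Blue reduction (6 h, ex/em 546/580 nm) read after 90 h culture of PBMC pre-dosed 1 h then stimulated with SEB plus TSST-1, 20 ng/mL each. Gain or loss of signal fitted relative to DMSO.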

[8] = read-out: Interleukin-8 (IL8), CXCL8 (gene 3576); assay: BSK_SAg_IL8: BioMAP Diversity Plus: SAg Assay for Interleukin-8 (IL8) Biomarker Activity (AID 2283094); details: primary human HUVEC with PBMC; actives raise or lower the signal
How it was run: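 Chemicals were dosed onto a human endothelial–PBMC co-culture, and IL-8 was quantified by ELISA after 24 h. Both increases and decreases were fitted relative to DMSO.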

[9] = BSK_SAg_Proliferation: Cell Proliferation Assessment in the BioMAP Diversity Plus: SAg Assay (AID 2283095); details: primary human HUVEC with PBMC;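 also: relative cell number as total protein by SRB absorbance in sub-confluent culture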
How it was run: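 Absorbance of sulforhodamine B at 560 nm reports total protein in a human vascular endothelial/PBMC co-culture after 96 h chemical exposure. Gain or loss of signal is fitted in both directions against DMSO.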

[10] = BSK_SAg_SRB: Viability Assessment in the BioMAP Diversity Plus: SAg Assay (AID 2283096); details: primary human HUVEC with PBMC;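 also: cells read one day after compound addition; hits may be either gain or loss of signal compared with DMSO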
How it was run: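 SRB absorbance at 560 nm served as the viability read-out. Cells (HUVEC plus peripheral blood mononuclear cells) were TCA-fixed and stained 24 h post-dosing; activity fitted in both directions against DMSO controls.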

[11] = biological target: human CYP2D6, CYP2D6 (gene 1565) (UniProt P10635); assay: NVS_ADME_hCYP2D6: NovaScreen (NVS) CYP450-related Enzyme Activity (ADME) Assay for human CYP2D6 (AID 2283107; active = hit-call score of the fitted dose curve at least 0.9, where 1 is the maximum)
human CYP2D6, CYP2D6 (gene 1565), sequence (P10635 whole entry, looked up): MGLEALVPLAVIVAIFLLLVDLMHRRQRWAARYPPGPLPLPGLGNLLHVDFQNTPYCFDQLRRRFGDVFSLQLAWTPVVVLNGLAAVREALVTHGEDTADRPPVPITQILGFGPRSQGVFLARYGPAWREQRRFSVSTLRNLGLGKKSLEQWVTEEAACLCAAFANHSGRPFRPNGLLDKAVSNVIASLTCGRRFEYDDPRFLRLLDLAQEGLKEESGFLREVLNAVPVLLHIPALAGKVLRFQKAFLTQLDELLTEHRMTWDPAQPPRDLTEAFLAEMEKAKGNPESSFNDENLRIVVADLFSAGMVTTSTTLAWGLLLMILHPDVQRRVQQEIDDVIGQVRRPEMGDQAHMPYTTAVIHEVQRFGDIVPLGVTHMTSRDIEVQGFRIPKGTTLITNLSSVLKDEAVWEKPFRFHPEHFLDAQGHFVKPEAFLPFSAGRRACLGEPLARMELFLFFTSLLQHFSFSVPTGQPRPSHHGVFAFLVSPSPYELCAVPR
How it was run: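 Cell-free assay using recombinant enzyme expressed in insect cells, with fluorescence-intensity readout of enzyme activity 1 hour after chemical dosing. Loss of signal versus acetonitrile negative control indicates inhibition. Primary screen ran in duplicate at 10 uM; actives were retested in concentration series.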

Measured: AC50

CC(=O)Nc1ccc(C(=O)CCl)cc1
active: [1] 5.89 µM | [2] 1.17 µM | [3] 5.39 µM | [4] 4.35 µM | CD38, CD38 (gene 952) 3.84 µM | CD40, CD40 (gene 958) 4.69 µM | [5] 10.6 µM | [6] 8.55 µM | [7] 4.16 µM | [8] 4.9 µM | [9] 0.92 µM | [10] 6.11 µM | [11] 3.64 µM

CC(=O)C(C)O (centres undefined)
active: [11] 5 µM

CCN(CC)C(=O)N(CC)CC
inactive: [1] | [2] | [3] | [4] | CD38, CD38 (gene 952) | CD40, CD40 (gene 958) | [5] | [6] | [7] | [8] | [9] | [10]

CC(=O)C1(C)CC2=C(CCCC2(C)C)CC1C (centres undefined)
active: [1] 10.9 µM | [3] 10.1 µM | [4] 13 µM | CD38, CD38 (gene 952) 33 µM | CD40, CD40 (gene 958) 15.2 µM | [5] 23.6 µM | [6] 33.9 µM | [7] 12 µM | [8] 34.4 µM | [9] 9.65 µM | [10] 26.8 µM
inactive: [2]

O=C1c2ccccc2C(=O)c2c(O)ccc(O)c21
inactive: [1] | [4] | CD40, CD40 (gene 958) | [5] | [6] | [10]
active: [2] 0.233 µM | [3] 3.52 µM | CD38, CD38 (gene 952) 13.1 µM | [7] 14.4 µM | [8] 3.15 µM | [9] 16.5 µM

COc1ccc(CCN2CCC(Nc3nc4ccccc4n3Cc3ccc(F)cc3)CC2)cc1
inactive: [1] | [2] | [3] | [4] | CD40, CD40 (gene 958) | [5] | [6]
active: CD38, CD38 (gene 952) 5 µM | [7] 6.91 µM | [8] 2.39 µM | [9] 6.38 µM | [10] 5 µM

C=C(C)C(=O)OCC(CC)(COC(=O)C(=C)C)COC(=O)C(=C)C
active: [4] 19.7 µM | [9] 8.4 µM
inactive: [1] | [2] | [3] | CD38, CD38 (gene 952) | CD40, CD40 (gene 958) | [5] | [6] | [7] | [8] | [10]
